Experimental data reported in PubChem BioAssay.
Active and inactive are the calls of the source.

Experiments:
[1] = test system: Human papillomavirus type 1a protein E7 (residues 44-93); test: HPV1a E7 fragment binders on microarrays, primary screen, biochemical, small-molecule microarray, residues 44-93, 635 nm fluorescence (AID 1108); conditions: small-molecule microarray binding, fluorescence 635 nm; higher = more signal;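 also: E7 fragment applied at 1 µg/mL in TBST for 1 h at 4 C; score combines spot fluorescence with its signal to noise ratio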
[2] = modulators of HCV replicon luciferase signal, primary screen, HCV replication inhibitor project, Huh7 cells, luciferase reporter (AID 1109); conditions: 48 h, higher = more signal;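 also: huh7 hepatoma cells harbouring a luciferase neomycin HCV replicon reporter; luciferase luminescence as measure of HCV replicon replication; test concentration not given here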
[3] = target: Left-right determination factor 2 (Homo sapiens) (UniProt O00292); test: LEFTY2 binders on small-molecule microarrays, primary screen, biochemical, small-molecule microarray, 635 nm fluorescence scan (AID 1110); conditions: LEFTY2 binding, higher = more signal
[4] = target: Calmodulin-1 (Homo sapiens) (UniProt P0DP23); test: CALM1 binders on microarrays, EGTA buffer, profiling panel, biochemical, small-molecule microarray, Cy5-labelled CALM1 (AID 1111); conditions: Cy5-CALM1 binding fluorescence, higher = more signal;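 also: labelled calmodulin applied in Tris saline Tween buffer holding calcium plus EGTA and DTT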
[5] = target: Calmodulin-1 (Homo sapiens) (UniProt P0DP23); test: calcium-bound CALM1 binders on microarrays, profiling panel, artefact control for SMM control-protein annotation, biochemical, small-molecule microarray, Cy5-labelled CALM1, plus calcium (AID 1112); conditions: Cy5-CALM1 binding fluorescence, higher = more signal;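 also: score merges spot fluorescence with signal to noise from triplicate slides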
[6] = small-molecule microarray binders of probe aWnt5a, primary screen, biochemical, biotinylated probe, 635/667 nm fluorescence (AID 1113); conditions: higher = more signal;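 also: score merges 667 nm fluorescence intensity with signal-to-noise per printed feature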
[7] = small-molecule microarray binders of probe aShh, primary screen, biochemical, biotinylated probe, 635/667 nm fluorescence (AID 1114); conditions: higher = more signal;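 also: probe is biotin-labelled aShh protein from a stem cell growth factor screen; measures binding of labelled protein to compounds printed on the slide; score merges feature fluorescence at 667 nm with signal-to-noise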
[8] = small-molecule microarray binders of probe aNog, primary screen, biochemical, biotinylated probe, 635/667 nm fluorescence (AID 1115); conditions: higher = more signal;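 also: probe is biotinylated aNog protein used at 0.15 µg/mL for 1 h at 4 C; z-score combines 667 nm fluorescence of each spot with its signal to noise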
[9] = target: Torsin-1A-interacting protein 1 (Homo sapiens) (UniProt Q5JTV8); test: LAP1 binders from COS7 cell lysate, primary screen, small-molecule microarray, 635/667 nm fluorescence (AID 1116); conditions: COS7-hLAP1 lysate binding, 635 nm fluorescence, higher = more signal
[10] = target: Alpha-bungarotoxin (Bungarus multicinctus) (UniProt P60615); test: alpha-bungarotoxin binders on microarray, profiling panel, artefact control for SMM control protein annotation, biochemical, small-molecule microarray, Alexa647 label, 635/667 nm fluorescence (AID 1117); conditions: alpha-BTX-A647 binding fluorescence, higher = more signal
Albumin (Bos taurus) = Albumin (Bos taurus) (UniProt P02769); test: bovine serum albumin binders on microarray, profiling panel, artefact control for SMM control protein annotation, biochemical, small-molecule microarray, Alexa647 label, 635/667 nm fluorescence (AID 1118); conditions: BSA-A647 binding, fluorescence 635 nm, higher = more signal;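 also: score merges 667 nm emission intensity and signal-to-noise per printed compound spot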
[11] = small-molecule microarray binders of probe aXIP, primary screen, biochemical, NeuroSMM set, 635/667 nm fluorescence (AID 1119); conditions: higher = more signal, called active from +8 up or from −8 down;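 also: probe is the protein aXip251-270 applied at 1 µg/mL to compound-printed slides; binding of probe to printed compounds measured as 667 nm fluorescence plus signal to noise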
[12] = small-molecule binders of probe aNOTCH3, primary screen, biochemical, small-molecule microarray, 635/667 nm fluorescence (AID 1120); conditions: higher = more signal;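 also: probe is a biotin-tagged antibody raised against NOTCH3 rather than NOTCH3 protein; score merges spot fluorescence near 667 nm with spot signal to noise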
[13] = small-molecule binders of probe aNOTCH2, primary screen, biochemical, small-molecule microarray, 635/667 nm fluorescence (AID 1121); conditions: higher = more signal;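 also: score merges feature fluorescence read at 667 nm with its signal to noise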
[14] = target: Carbonic anhydrase 2 (Homo sapiens) (UniProt P00918); test: CAII small-molecule binders, profiling panel, biochemical, small-molecule microarray, Alexa647-labelled CAII (AID 1122); conditions: CAII-A647 binding fluorescence, higher = more signal
[15] = COS7 lysate on small-molecule microarray, probe aHis, 635 nm (AID 1123); conditions: COS7 cell lysate, fluorescence, higher = more signal;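 also: z-score combines 667nm fluorescence intensity with signal-to-noise per printed compound spot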
[16] = compound binding in COS7 lysate, probe aLAP1, primary screen, cell lysate, small-molecule microarray (AID 1124); conditions: probe aLAP1, fluorescence, higher = more signal;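 also: lysate comes from COS7 cells expressing LAP1 and is applied at 0.3 µg/mL; score merges spot fluorescence near 667 nm with signal-to-noise over triplicate slides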
Sam68 (KHDRBS1) = test: Sam68 small-molecule binders, primary screen, biochemical, small-molecule microarray, 635 nm fluorescence (AID 1125); conditions: small-molecule microarray binding, higher = more signal;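 also: score merges 667 nm channel intensity with signal to noise over triplicate slides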
[17] = test system: Chordin-like protein 2 (CHRDL2); test: CHRDL2 small-molecule binders, primary screen, biochemical, small-molecule microarray, 635 nm fluorescence (AID 1126); conditions: small-molecule microarray binding, fluorescence 635 nm; higher = more signal;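 also: printed compound slides probed with Chrdl2 protein at 4 µg/mL for 1 h at 4 C; score merges 667 nm emission intensity with signal to noise over three replicate slides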
[18] = target: Concanavalin-A (Canavalia ensiformis) (UniProt P02866); test: ConA small-molecule binders, primary screen, artefact control for SMM control protein annotation, biochemical, small-molecule microarray, Alexa647 label, 635 nm (AID 1127); conditions: ConA-A647 binding fluorescence, higher = more signal;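 also: z combines 667 nm emission intensity with signal-to-noise across three replicate slides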
Concanavalin-A (Canavalia ensiformis), sequence (P02866 whole entry, looked up): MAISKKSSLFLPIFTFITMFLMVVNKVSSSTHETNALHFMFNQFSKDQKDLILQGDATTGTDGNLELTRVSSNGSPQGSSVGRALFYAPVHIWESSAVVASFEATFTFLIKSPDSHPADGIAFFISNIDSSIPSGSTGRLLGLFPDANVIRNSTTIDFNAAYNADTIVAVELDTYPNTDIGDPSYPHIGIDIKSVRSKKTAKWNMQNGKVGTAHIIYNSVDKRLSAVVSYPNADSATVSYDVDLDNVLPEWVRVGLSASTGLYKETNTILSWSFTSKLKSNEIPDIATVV

Left-right determination factor 2 (Homo sapiens), sequence (O00292 whole entry, looked up): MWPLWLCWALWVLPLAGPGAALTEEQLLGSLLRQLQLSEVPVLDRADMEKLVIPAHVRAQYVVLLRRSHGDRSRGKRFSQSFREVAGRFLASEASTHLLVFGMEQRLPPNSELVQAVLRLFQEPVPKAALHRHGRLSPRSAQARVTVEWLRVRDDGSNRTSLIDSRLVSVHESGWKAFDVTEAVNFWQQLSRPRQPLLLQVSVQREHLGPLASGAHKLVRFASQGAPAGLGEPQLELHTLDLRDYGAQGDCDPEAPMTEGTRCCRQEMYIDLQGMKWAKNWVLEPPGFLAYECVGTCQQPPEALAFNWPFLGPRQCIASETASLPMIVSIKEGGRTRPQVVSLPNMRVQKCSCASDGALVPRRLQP
Albumin (Bos taurus), sequence (P02769 whole entry, looked up): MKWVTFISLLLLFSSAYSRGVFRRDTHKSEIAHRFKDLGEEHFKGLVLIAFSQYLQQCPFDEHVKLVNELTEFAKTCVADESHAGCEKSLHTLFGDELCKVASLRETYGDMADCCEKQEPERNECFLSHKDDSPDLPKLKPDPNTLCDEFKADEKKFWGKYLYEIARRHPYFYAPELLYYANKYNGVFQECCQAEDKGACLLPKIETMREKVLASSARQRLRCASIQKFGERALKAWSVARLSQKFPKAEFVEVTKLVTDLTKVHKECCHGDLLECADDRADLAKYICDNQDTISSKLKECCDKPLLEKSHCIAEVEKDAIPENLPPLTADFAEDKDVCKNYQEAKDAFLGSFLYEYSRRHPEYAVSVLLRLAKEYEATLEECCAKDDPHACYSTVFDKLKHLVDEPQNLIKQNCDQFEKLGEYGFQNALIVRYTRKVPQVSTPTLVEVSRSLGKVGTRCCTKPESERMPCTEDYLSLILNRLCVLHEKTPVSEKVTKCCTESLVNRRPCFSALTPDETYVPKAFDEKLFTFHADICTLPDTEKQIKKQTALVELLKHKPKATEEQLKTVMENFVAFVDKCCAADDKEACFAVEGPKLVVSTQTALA
Torsin-1A-interacting protein 1 (Homo sapiens), sequence (Q5JTV8 whole entry, looked up): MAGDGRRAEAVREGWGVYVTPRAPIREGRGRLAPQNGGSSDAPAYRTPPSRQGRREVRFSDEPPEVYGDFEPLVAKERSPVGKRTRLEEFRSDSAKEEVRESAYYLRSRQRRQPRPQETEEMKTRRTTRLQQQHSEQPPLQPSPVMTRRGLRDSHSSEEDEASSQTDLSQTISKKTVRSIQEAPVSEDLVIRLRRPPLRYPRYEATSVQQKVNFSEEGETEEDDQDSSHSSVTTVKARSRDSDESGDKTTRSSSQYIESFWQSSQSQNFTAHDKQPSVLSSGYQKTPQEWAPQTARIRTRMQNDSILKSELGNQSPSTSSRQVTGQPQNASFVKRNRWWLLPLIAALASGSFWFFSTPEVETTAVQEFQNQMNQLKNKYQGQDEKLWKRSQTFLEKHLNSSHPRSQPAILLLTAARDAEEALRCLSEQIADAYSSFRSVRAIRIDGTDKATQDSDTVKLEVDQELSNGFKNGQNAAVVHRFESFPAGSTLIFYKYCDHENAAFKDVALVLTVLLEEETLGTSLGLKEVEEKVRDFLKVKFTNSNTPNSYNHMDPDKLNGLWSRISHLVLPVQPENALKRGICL
Alpha-bungarotoxin (Bungarus multicinctus), sequence (P60615 whole entry, looked up): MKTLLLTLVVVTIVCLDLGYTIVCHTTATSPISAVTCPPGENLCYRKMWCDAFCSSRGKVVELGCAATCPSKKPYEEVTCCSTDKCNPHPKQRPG

Structure (SMILES) | composite z-score [1] | z-score [2] | composite z-score [3] | composite z-score [4] | composite z-score [5] | composite z-score [6] | composite z-score [7] | composite z-score [8] | composite z-score [9] | composite z-score [10] | composite z-score (Albumin (Bos taurus)) | composite Z-score [11] | composite z-score [12] | composite z-score [13] | composite z-score [14] | composite z-score [15] | composite z-score [16] | composite z-score (Sam68 (KHDRBS1)) | composite z-score [17] | composite z-score [18]
COc1cc(CO)cc(I)c1O[C@H]1C=C(C(=O)NCCO)C[C@@H](NCc2ccccc2F)[C@@H]1O | 0.509 | -2.62 | 0.365 | -0.154 | -0.327 | -0.264 | -0.138 | -0.103 | 1.4 | 0.109 | 0.162 | 0.235 (inactive) | 0.0979 | -0.179 | 0.218 | 0.558 | 0.303 | 1.02 | 0.486 | 0.746
Cc1ccc(S[C@]2(C(=O)NCC(C)C)CC(=O)N(Cc3ccccc3Cl)[C@@H]2c2ccc(CO)cc2I)cc1 | 0.409 | -1.55 | -1.16 | -0.363 | -0.0595 | 0.31 | -0.221 | 0.515 | 0.359 | 1.48 | -0.253 | 0.0894 (inactive) | -0.179 | -0.127 | 0.763 | 0.363 | 0.142 | 0.245 | -0.332 | -0.395
CN1C(=O)C2C=CC(C(O)Cc3ccccc3)N(N(c3ccccc3)c3ccccc3)C2C1=O (stereo not given) | 0.501 | -0.251 | -0.268 | -0.0282 | 0.372 | 0.0438 | 0.0469 | 1.14 | 0.368 | 0.678 | 0.829 | 0.895 (inactive) | 0.116 | -0.0086 | 0.613 | 1.02 | 0.521 | 0.805 | -0.897 | 0.325
C=CC[C@@H](OC(=O)Nc1ccc(OC)cc1)c1ccc(OCCO)cc1 | -1.65 | 1.51 | -1.8 | -1.4 | -0.819 | -0.224 | 0.0723 | -0.364 | -0.326 | -0.809 | 0.384 | 0.166 (inactive) | -0.46 | -0.0911 | 0.709 | 0.31 | -0.347 | -0.661 | -2 | -1.54
CCOC(=CC(=O)OC)CC(O)c1cccc(Cl)c1 (stereo not given) | 1.11 | -2.17 | -0.796 | -0.265 | 0.486 | -0.0685 | -0.156 | -0.527 | 1.36 | -0.259 | 0.451 | -0.114 (inactive) | -0.17 | -0.176 | 0.606 | 1.47 | 0.49 | 0.505 | -1.42 | 0.0032
Cc1ccc(S[C@]2(C(=O)O)CC(=O)N(Cc3ccccc3Cl)[C@@H]2c2ccc(CO)cc2)cc1 | 0.459 | -0.828 | -1.54 | 0.459 | 0.644 | -0.192 | 0.131 | 0.549 | 0.0695 | 1.57 | 0.489 | -0.173 (inactive) | -0.159 | -0.0519 | 0.75 | 1.72 | 0.591 | -0.503 | -0.828 | -0.503
COc1ccc(NN2C(C(O)c3ccccn3)C=CC3C(=O)N(C4CCCCC4)C(=O)C32)cc1 (stereo not given) | 1.41 | -0.602 | -0.188 | 1.58 | 0.37 | 0.0391 | 0.0875 | 1.17 | 0.766 | 0.887 | 0.907 | 0.0797 (inactive) | 0.263 | 0.0117 | 0.7 | 2.24 | 0.969 | 1.3 | -0.203 | 1.14
C=CC[C@@]12N=C(c3ccc(OCCCO)cc3)O[C@@H]1c1ccccc1N(CCS(=O)(=O)c1ccccc1)C2=O | 1.38 | -0.925 | 0.526 | 1.69 | 0.727 | -0.0303 | 0.147 | -0.0569 | 0.676 | 0.448 | 0.873 | -0.32 (inactive) | 0.0692 | -0.16 | 0.724 | 1.78 | 0.551 | 1.31 | 0.992 | 1.17
O=C1NC(=O)C2C1C=CC(C(O)c1ccc(Br)cc1)N2Nc1ccccn1 (stereo not given) | -0.444 | 0.233 | 0.727 | -0.156 | -0.435 | 0.149 | 0.254 | 0.356 | 0.531 | 0.22 | 0.849 | -0.838 (inactive) | 0.327 | 0.176 | 0.822 | 0.991 | 0.74 | 0.0126 | 0.913 | 0.48
[N-]=[N+]=Nc1ccccc1C[C@]1(C(=O)NCc2ccccc2)N=C(c2ccc(OCCCO)cc2)O[C@H]1c1ccccc1 | 1.08 | -1.58 | -0.397 | 2.03 | 0.848 | 0.0357 | 0.28 | 1.85 | 1.39 | 1.77 | 0.989 | 0.0068 (inactive) | 0.285 | 0.0443 | 0.714 | 2.93 | 0.373 | 1.29 | -0.755 | 1.07
CCOC(=O)C[C@H]1[C@H](OC(=O)Cc2ccc3c(c2)OCO3)[C@@H](NC(=O)Cc2ccc(OC)cc2)c2cc(OCCCO)ccc2N1C(=O)c1ccccc1 | 0.142 | -1.72 | 0.609 | 0.0314 | -0.551 | -0.154 | 0.233 | 0.588 | 0.569 | 0.997 | 0.793 | -0.0539 (inactive) | -0.141 | -0.0502 | 0.461 | 0.682 | -0.0207 | 1.01 | -0.353 | 0.277
